DT40 TDP1 CPT = DT40-hTDP1 cell growth loss with CPT. chicken DT40 Tdp1-/-;hTDP1 cells + 20 nM CPT, ATP luminescence, 48 h. hit rate 12% among 420,000. Potency, µM (highest dose often 46.2 µM), usual class: inhibitors; further: nearly all actives have a fitted effect of over 55% in size
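Chicken DT40 Tdp1-/- cells stably complemented with human TDP1 were seeded at 400 cells/well in medium containing 20 nM camptothecin, exposed to pin-transferred compounds, and grown at 37 °C for at least 48 hr. Viability was read as ATP luminescence.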
KB-V1 cytotox = KB-V1 MDR subline cytotoxicity; KB-V1 MDR cells viability, CellTiter-Glo, 72 h; Potency, µM (series often up to 46.1 µM), actives largely listed as cytotoxic; hit rate 3.4% among 400,000; AID 1347076; further: nearly all actives have a fitted effect of over 60% in size
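KB-V1, DMEM (no phenol red) + 10% FBS; cpd pin-transferred, titration series; 72 h, 37 degrees C; CellTiter-Glo, luminescence. Data normalized, curve-fit.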
KB-3-1 tox = KB-3-1 parental cell cytotoxicity. KB-3-1 viability, CellTiter-Glo ATP luminescence, 72 h. Potency, µM (highest dose often 46.1 µM), usual class: cytotoxic. hit rate 1.4% among 400,000. AID 1347075; further: nearly all actives have a fitted effect of over 60% in size
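Multi-concentration cytotoxicity screen in KB-3-1 cells grown in DMEM lacking phenol red with 10% FBS. After 72 h at 37 °C with compound, ATP-dependent luminescence was recorded.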
HT1080 IDH1KD tx = kills HT-1080 cells with IDH1 knockdown | hit rate 2% among 360,000 | Potency, µM (doses to about 46.1 µM), most hits filed as cytotoxic | HT-1080 IDH1 knockdown viability, ATP luminescence, 48 h
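% activity derives from luminescence (CellTiter-Glo), normalised to DMSO and no-cell wells. HT-1080-IDH1KD cells, 750/well, had 48 h compound exposure at 37 °C.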
HT1080-NT tox = kills 2HG-producing HT-1080-NT fibrosarcoma cells; HT-1080-NT fibrosarcoma viability, CellTiter-Glo ATP luminescence, 48 h; Potency, µM (series often up to 46.1 µM), most hits filed as cytotoxic; hit rate 1.6% among 360,000;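 further: NT is the 2HG producing partner of a matched IDH1 knockdown line; nearly all actives have a fitted effect of over 55% in size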
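Luminescent CellTiter-Glo readout after 48 hours of compound exposure at 37 degrees C defined viability of HT-1080-NT cells. Activity was normalized to DMSO wells and cell-free media wells; concentration-response curves were fitted and assigned curve classes.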
DT40 TDP1 no CPT = qHTS for Inhibitors of human tyrosyl-DNA phosphodiesterase 1 (TDP1): qHTS in cells in absence of CPT. hit rate 15% among 420,000. DT40 Tdp1-/- hTDP1 cells, no CPT, ATP luminescence, 48 h. Potency, µM (doses to about 46.2 µM), actives largely listed as inhibitors. AID 686978, 2013; further: nearly all actives have a fitted effect of over 55% in size
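Readout: luminescence from CellTiter-Glo after 30 min in the dark at RT. Cells: DT40 Tdp1-/- with stable hTDP1, 400/well. Exposure: compounds alone, ≥48 hr, 37 °C.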
A number is an active result; i = inactive; ? = inconclusive; nt = not tested or not shown; ! = not active in a repeat; [ ] = remark or other dose. Shown are actives, neighbours in structure and some others; about 19% of the full set was active somewhere. The call rests on the fitted dose curve; in most records, active means well fitted curve in the direction sought with a large enough effect; inconclusive means small, poorly fitted or top-dose-only effect, or another doubt; inactive means no such curve, though single readings can be large; an effect the other way counts as inactive or inconclusive.

SMILES	DT40 TDP1 CPT	KB-V1 cytotox	KB-3-1 tox	HT1080 IDH1KD tx	HT1080-NT tox	DT40 TDP1 no CPT
COc1ccc(C2/C=C\CN(S(=O)(=O)c3ccc(C)cc3)CC(=O)N2Cc2cccc(F)c2)cc1 (configuration not stated)	15µM	i	i	i	i	?
COc1ccccc1CCNC(=O)C(=O)NCC(c1cccs1)S(=O)(=O)c1ccccc1 (configuration not stated)	?	?	i	nt	nt	?
COc1cc2c(cc1NC(=S)NC(=O)c1c(OC)cccc1OC)oc1ccccc12	?	i	i	i	i	?
CC(C)(C)SCCNC(=O)CN(c1ccc(F)cc1)S(C)(=O)=O	i	i	i	i	i	i
CCOC(=O)N1CCC(NC(=O)CCC(=O)N2CC(C)Oc3ccc(C)cc32)CC1 (configuration not stated)	?	i	i	i	i	?
CCOc1ccccc1NC(=O)c1c(NC(=O)c2ccccc2)sc2c1CCCC2	4.1µM	i	i	nt	nt	?
O=C(c1c(F)cccc1F)N(Cc1cccs1)C1CCCC1	11.6µM	i	i	i	i	9.2µM
C[C@@H]1CN([C@H](C)CO)C(=O)c2cc(NC(=O)C3CCCCC3)ccc2O[C@@H]1CN(C)Cc1ccc(C(F)(F)F)cc1	?	i	?	i	i	?
COc1ccc(N(CC(O)Cn2c(C)nc3ccccc32)S(=O)(=O)c2ccccc2)cc1 (configuration not stated)	i	?	i	i	i	?
S=c1[nH]nc(Cc2ccccc2)n1Cc1ccco1	i	?	i	?	35.5µM	i
CCCc1cc(=O)[nH]c(SCCc2ccccc2)n1	i	16µM	?	i	i	i
CCN1C[C@@H]2[C@@H]3C(=O)N(C)C(=O)[C@@H]3[C@](C)(C1=O)N2C(=O)c1ccc(Br)cc1	i	i	i	i	i	i
CCOC(=O)c1ccc(-c2c(-c3cc(OC)c(OC)c(OC)c3)noc2C)cc1F	1.6µM	12µM	1.6µM!	1.8µM	?	1µM
Cc1c(C(=O)NCc2ccc3c(c2)OCCO3)sc(=O)n1Cc1ccc(S(=O)(=O)N(C)C)cc1	18µM	9.2µM	?	?	i	15µM
CCC1CN(CCNC(=O)c2ccc3c(c2)OCCO3)Cc2cc(OC)ccc2O1 (configuration not stated)	i[9.04 µM]	nt	nt	nt	nt	i
c1ccc2c(N3CCCCCC3)nc(-c3ccncc3)nc2c1	?	18µM	i	?	i	23µM
COc1ccc(NC(=O)CSCC(=O)N(C)Cc2c(F)cccc2Cl)cc1	?	i	i	i	i	?
COc1ccc2oc(=O)c(C(=O)N3CCN(c4ccc(C)cc4)CC3)cc2c1	i	i	i	nt	nt	?
O=S(=O)(c1ccc2ccccc2c1)N1CCOCC1	i	i	i	i	i	i
CCCCCc1cc(=O)oc2c(C(CCN3CCCCC3)c3ccc(OC)cc3)c(OC)cc(OC)c12 (configuration not stated)	?	?	?	i	?	16.4µM
COc1ccc(CNC(=O)CCC(=O)N2CC3CCCN3c3ccccc32)cc1 (configuration not stated)	11.6µM	i	i	nt	nt	20.6µM
CN(C)CCOC1c2ccccc2C=Cc2ccccc21	i	i	i	i	i	i
Cc1cccc(N2CCN(C(=O)Cc3c(C(=O)O)c(C)cn3C)CC2C)c1 (configuration not stated)	i	i	i	nt	nt	i
COc1ccc(OC)c(NC(=O)Nc2nc(C(N)C(C)C)cs2)c1 (configuration not stated)	?	i	i	?	?	?
CCOC(=O)N1CCN(C(=O)C2CCN(C(=O)c3ccccc3C)CC2)CC1	0.92µM	?	?	?	?	1µM
SMILES	DT40 TDP1 CPT	KB-V1 cytotox	KB-3-1 tox	HT1080 IDH1KD tx	HT1080-NT tox	DT40 TDP1 no CPT
Cc1ccc([C@H]2C(C(=O)O)=CC[C@@H](c3ccc(Cl)c(Cl)c3)N2S(=O)(=O)c2ccc(C)cc2)cc1	?	i	i	i	i	?
Cn1nc(C(=O)NNC(=O)c2ccccc2Br)c2ccccc2c1=O	i	i	?	i	i	i
Cc1ccccc1N1C(=O)C(Cc2ccc(F)cc2)S/C1=C(\C#N)C(N)=O (configuration not stated)	i	?	i	i	i	i
CCN1C(=O)CC(C(C)C)N(C2CCCC2)c2nc(Nc3ccc(C(=O)NC4CCN(C)CC4)cc3OC)ncc21 (configuration not stated)	?	?	?	i	i	?
CNc1nc(SCC(=O)Nc2ccccc2)nc(N2CCOCC2)n1	i	nt	nt	i	i	i
COc1cc(C2NC(=O)N(C)C(C)=C2C(=O)OCc2ccccc2)cc(Br)c1O (configuration not stated)	i	i	i	i	i	i
COc1ccc(C(=O)c2nccc3cc(OC)c(OC)cc23)cc1OC	?	16.4µM	i	i	i	?
CCN(C(=O)Cn1nc(Cc2cccnc2)c2ccccc2c1=O)c1cc(C)ccc1C	23.1µM	nt	nt	nt	nt	23.1µM
N#Cc1cccc(Nc2ncnc3c2cnn3-c2cccc(Cl)c2)c1	?	?	i	nt	nt	23.1µM
COc1ccc(NC(=O)COC(=O)CNC(=O)COc2ccccc2)cc1OC	i	i	i	i	i	?
CCOc1c([N+](=O)[O-])cc2c(C)c(C(=O)N3CCN(C)CC3)oc2c1OCC	i	i	i	i	i	16µM
CCCc1c(C(=O)N/N=C(\C)c2ccccc2O)nnn1-c1nonc1N	8.2µM	i	i	i	i	8.2µM
CCOC(=O)C1(CCOC)CCN(Cc2nc(C(C)C)cs2)CC1	?	?	i	i	i	26µM
CC(=O)c1c(C)[nH]c(C(=O)CSc2nnc(-c3ccccc3)n2Cc2ccc3c(c2)OCO3)c1C	?	?	i	23µM	?	?
O=C(NC(c1ccccc1)c1ccc2ccccc2n1)C1CCN(Cc2ccc(Cl)c(Cl)c2)CC1 (configuration not stated)	?	?	?	?	?	15µM
O=C(CC(O)(c1ccccc1)c1ccccc1)Nc1ccccn1	14.6µM	14.6µM	i	i	i	?
CS(=O)(=O)Nc1nnc(SCC(=O)N(c2ccccc2)c2ccccc2)s1	i	i	i	i	i	i
O=C(c1cc(-c2ccccc2)nc2ccccc12)N1CCCC1	i	i	i	i	i	i
CCOc1ccc(S(=O)(=O)c2c(C(=O)c3ccc(C)c(C)c3)cnc3ccccc23)cc1	16µM	i	i	nt	nt	15µM
COC(=O)c1sc(NC(=O)COc2ccccc2C)nc1C	i	i	i	i	i	i
CCC1CN(C(=O)Nc2ccc(C)cc2)c2cc(C)ccc2O1 (configuration not stated)	?	i	i	i	i	16µM
N#CC1=C(S)N(c2ccc(F)cc2)C(c2cccs2)NC1=O (configuration not stated)	8.2µM	i	i	i	i	?
COc1cc(SC)ccc1C(=O)NCCOc1ccc(F)cc1	?	i	i	i	i	16µM
CCn1c(SCc2ccccc2F)nnc1-c1ccncc1	i	i	i	i	i	i
CCOc1ccc(CNC(=O)C2Cc3ccccc3N2C(=O)CC)cc1 (configuration not stated)	i	i	i	nt	nt	i
CCC(C)c1ccccc1N1CC(C(=O)N2CCN(C(=O)c3ccco3)CC2)CC1=O (configuration not stated)	i	i	i	i	i	i
COc1ccc(N2CCN(C(c3ccccc3F)c3sc4nc(-c5ccco5)nn4c3O)CC2)cc1 (configuration not stated)	i	i	i	nt	nt	i
